The results in this text go back to the supplement of paper PMC10681739.

One test has as its target T1, ETS1 (UniProt P14921).
T1 sequence: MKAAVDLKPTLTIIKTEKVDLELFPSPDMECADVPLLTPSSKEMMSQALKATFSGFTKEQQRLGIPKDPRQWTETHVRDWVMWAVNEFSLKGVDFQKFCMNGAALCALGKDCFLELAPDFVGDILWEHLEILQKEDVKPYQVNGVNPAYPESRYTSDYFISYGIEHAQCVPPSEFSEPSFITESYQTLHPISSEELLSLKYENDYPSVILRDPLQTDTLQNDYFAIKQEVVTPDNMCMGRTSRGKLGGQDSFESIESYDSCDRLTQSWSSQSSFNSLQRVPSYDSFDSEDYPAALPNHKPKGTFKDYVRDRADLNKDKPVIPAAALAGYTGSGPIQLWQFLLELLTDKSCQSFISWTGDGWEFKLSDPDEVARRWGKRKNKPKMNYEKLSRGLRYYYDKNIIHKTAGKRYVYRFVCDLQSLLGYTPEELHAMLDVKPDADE
Nature of the test: ETS1 binding intensity (PBM fluorescence), ETS1 alone (arbitrary fluorescence units); higher = stronger binding. The conditions noted are these: ETS1 concentration 1 nM; RUNX1 concentration 0 nM.
In the case of GCCCCTCTTCCTGACTCACACAACCGCCTCTAGTCT, the ETS1 binding intensity amounted to 457.

Turning to TGGCTACCCGGAAGGCGCGTTGGCTGCGGCTACGCA, the ETS1 binding intensity was 549.

CTTCGCCGCTTCCAGGAAGGGCCACAACGGCCGTCG yielded an ETS1 binding intensity of 563.

Turning to GGCCTTCTGCCTACATCCTGCGGCGCCCGCGACCCG, the ETS1 binding intensity came to 679.

Take AGCACCCCACATCCTGCACCCCACAACCCAGATCCC: the ETS1 binding intensity amounted to 510.

GGGGAAGAGGAAGCTGTGTCCGCGGTGCAAGGGGTT: the ETS1 binding intensity was found to be 533.

In turn, CATTCCCGAGAGACTTCCGCGCCGCAGTTTCCCTGC gave an ETS1 binding intensity of 523.

On to TGCACACATGAGGAAGGGGTAAGTGGTTTTCCCTAC, for which the ETS1 binding intensity came to 498.

As to AACACTATTTCCTTTCTTGCTGCCCACATTTTAACA, the ETS1 binding intensity is 520.

The sequence AGGTGGGAGGAAGTTCCTACCCCGGCGCGGTGTGCA registered an ETS1 binding intensity of 625.

Turning to CCGCCTCCGGAAGAATTCTCTGCGGGCATGTTGCTG, the ETS1 binding intensity is 736.

Consider CCCGGTGCACCGGATCCGACCACACCCTGGGTGGGC, for which the ETS1 binding intensity is 525.

ACCCTCTTTCCGGTGGAAAGCTGCGGCCTCCCAGAG displayed an ETS1 binding intensity of 464.

Sequence AGAACAGGATGTTCTGAGTACAGCATGAACCTCAAA registered an ETS1 binding intensity of 1280.

The sequence GAACCCCAAGTTCCGGCTGGCACTGCGGCGGAGCCT returned an ETS1 binding intensity of 452.

Sequence TCCTAGCCATTTCCTATCCACCCTGTGGCTAATTTG displayed an ETS1 binding intensity of 437.

The sequence GCAGGAAATGACGTCAGACCTCACTGCGGGTCTGAG registered an ETS1 binding intensity of 853.

For the sequence CAAAGGGGAACGAGGAAACCGCCAGGGGCGGGGCGG, the ETS1 binding intensity came out at 485.

The sequence AGCTGCGGAGCATCCGCTGCGGTCCTCGCCGAGACC returned an ETS1 binding intensity of 450.

Another test deals with T1, ETS1. Nature of the test: ETS1 binding intensity (PBM fluorescence) in presence of RUNX1, normalised to ETS1-only experiment (arbitrary fluorescence units); higher = stronger binding. The conditions noted are these: ETS1 concentration 1 nM; RUNX1 concentration 25 nM.
AATTGTCAATGGCAGGAAGCCACCACATGAAGAGAT: the ETS1 binding intensity turned out to be 1650.

On to CTGCACAAGGAAGCGCCTGTGTTGCTGTGGGCGGAG, for which the ETS1 binding intensity was 402.

Regarding TGGATGGCGGCGGATACTGCCCATGCCGCAAGGCCG, the ETS1 binding intensity was found to be 532.

For CGCCGGTCCCATATCCTTTCTGCGGGGTGAGCAGCA, the ETS1 binding intensity turned out to be 431.

Take ATTCTGCATCCTGTGCTCTTTCCATGAGACCACAAA: the ETS1 binding intensity was determined as 754.

Turning to GCTGCTGTAGTCGCTTCCTGCGGCCAGCCCGGGTTC, the ETS1 binding intensity was found to be 528.

On to GGGCAGCATCCTGTGCCTGCTTCTCTTACCCACATC, for which the ETS1 binding intensity was found to be 453.

CGCCGGACGTAGTGACGTAGCGCGCAGCCGCAGCGG: the ETS1 binding intensity turned out to be 476.

In the case of GACCCATTTCCTGGCTCAGGAGCCCACAGCCCTGGG, the ETS1 binding intensity amounted to 404.

For the sequence CGACCGGAACCACTCTGAGGCGCTGCCGCAGACACC, the ETS1 binding intensity is 583.

On to TCTGGGCTGACTTCCTGGCTTCGTCCCACAACTTCA, for which the ETS1 binding intensity is 617.

Take TAGGTTAGAATAAGAGGAAACCTCAAACCAGAACCC: the ETS1 binding intensity came out at 991.

Consider ATGCAGAAGCTACAGGAAGAAGCCGCAGGCCAAGCT, for which the ETS1 binding intensity was found to be 1120.

Take CCGAGCCGGCCTCTTCCGCCGCAAGTCCCTCCCCAA: the ETS1 binding intensity was 428.

As to GACAGGATACAAGAATTCCGCGGACTGCCGCAGTCG, the ETS1 binding intensity came to 649.

As for CGCCGTAGGAGGAAGCCGCGGCCGCAACGCTCCTGG, the ETS1 binding intensity came out at 816.

In the case of TGGGACGAGTGGGCGGAAACAGCCGCAGGTCTCTCT, the ETS1 binding intensity came to 2750.

Take GGTTTTGGTAGGAAGGAAAGTGGTTTTCATAGGAAG: the ETS1 binding intensity stood at 598.

TGAGTCATTTCCTGGGTGGGGGCCACAAGACCAGGT: the ETS1 binding intensity amounted to 553.

With AGCGGCTTCCTGCTGGGCTTTTGCACTCCCCACAAC, the ETS1 binding intensity stood at 523.

In the case of CCTGTTCCGGGCTCCGTACACCCAGGCCCGCAGCTG, the ETS1 binding intensity was 494.

In the case of GCCCCTCTTCCTGACTCACACAACCGCCTCTAGTCT, the ETS1 binding intensity was 330.

As to TGGCTACCCGGAAGGCGCGTTGGCTGCGGCTACGCA, the ETS1 binding intensity was 926.

On to CTTCGCCGCTTCCAGGAAGGGCCACAACGGCCGTCG, for which the ETS1 binding intensity was found to be 483.

Take GGCCTTCTGCCTACATCCTGCGGCGCCCGCGACCCG: the ETS1 binding intensity is 593.

With AGCACCCCACATCCTGCACCCCACAACCCAGATCCC, the ETS1 binding intensity turned out to be 546.

Take GGGGAAGAGGAAGCTGTGTCCGCGGTGCAAGGGGTT: the ETS1 binding intensity amounted to 542.

With CATTCCCGAGAGACTTCCGCGCCGCAGTTTCCCTGC, the ETS1 binding intensity turned out to be 380.

As for TGCACACATGAGGAAGGGGTAAGTGGTTTTCCCTAC, the ETS1 binding intensity came out at 468.

Regarding AACACTATTTCCTTTCTTGCTGCCCACATTTTAACA, the ETS1 binding intensity came out at 447.

AGGTGGGAGGAAGTTCCTACCCCGGCGCGGTGTGCA: the ETS1 binding intensity is 620.

In the case of CCGCCTCCGGAAGAATTCTCTGCGGGCATGTTGCTG, the ETS1 binding intensity worked out at 775.

As to CCCGGTGCACCGGATCCGACCACACCCTGGGTGGGC, the ETS1 binding intensity was determined as 400.

On to ACCCTCTTTCCGGTGGAAAGCTGCGGCCTCCCAGAG, for which the ETS1 binding intensity was found to be 380.

Regarding AGAACAGGATGTTCTGAGTACAGCATGAACCTCAAA, the ETS1 binding intensity stood at 1210.

GAACCCCAAGTTCCGGCTGGCACTGCGGCGGAGCCT: the ETS1 binding intensity turned out to be 299.

Take TCCTAGCCATTTCCTATCCACCCTGTGGCTAATTTG: the ETS1 binding intensity worked out at 476.

With GCAGGAAATGACGTCAGACCTCACTGCGGGTCTGAG, the ETS1 binding intensity was 1010.

Take CAAAGGGGAACGAGGAAACCGCCAGGGGCGGGGCGG: the ETS1 binding intensity amounted to 475.

Regarding AGCTGCGGAGCATCCGCTGCGGTCCTCGCCGAGACC, the ETS1 binding intensity worked out at 453.
